In PubChem BioAssay AID651719 (The Scripps Research Institute Molecular Screening Center, 2012) one finds inhibition data, which are given here for 37 compounds.

Structures are written as SMILES. The campaign covered roughly 360,000 compounds. About 1,600 (0.44%) were called active.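 How the source made its calls: active means inhibition above the screen-wide average plus 3 SD (cut at about 13% in these data); inactive means the rest.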 The full list was thinned out, with actives kept by preference.

The target in the assay is Galanin receptor type 3 (Homo sapiens) (UniProt O60755). The assay is described as follows: GalR3 antagonists in HEK293 cells, primary screen, cell-based, fluorescence readout (AID 651719).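 Further: forskolin and galanin both at EC90 stimulate the cells; cAMP rise reported by CNG channel membrane potential dye signal; 0% = forskolin plus galanin with DMSO and 100% = forskolin alone.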 Conditions: HEK293 GalR3-CNG cAMP membrane potential fluorescence; at 3 µM; active compounds read high; galR3 body fused to GalR1 C-terminus.
Galanin receptor type 3 (Homo sapiens), sequence (O60755 1-299 limits assumed): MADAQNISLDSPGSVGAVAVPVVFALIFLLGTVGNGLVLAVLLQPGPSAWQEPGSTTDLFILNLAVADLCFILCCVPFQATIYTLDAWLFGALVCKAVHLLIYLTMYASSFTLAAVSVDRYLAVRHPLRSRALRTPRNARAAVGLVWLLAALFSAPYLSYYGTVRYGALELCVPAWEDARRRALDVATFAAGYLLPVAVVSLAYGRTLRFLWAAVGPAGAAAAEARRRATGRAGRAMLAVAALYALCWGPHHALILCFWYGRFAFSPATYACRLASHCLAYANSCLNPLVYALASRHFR
Usually inhibition stands for the drop in the measured response relative to a control, in per cent. Take `CCc1ccc(C2=CC(=O)CC(C)(C)C2=O)cc1`: the inhibition is -5.55% (inactive). As to `CN(CC(=O)Nc1ccc(OC(F)(F)F)cc1)C(=O)C1CCC1`, the inhibition is -3.79% (inactive).

On to `Cn1c(N)c(C(=O)COC(=O)COc2ccc(Cl)cc2)c(=O)n(C)c1=O`, for which the inhibition is -5.52% (inactive). On to `CCOc1ccc(Br)cc1CSC(=N)N`, for which the inhibition is 58.7% (active). On to `COC(=O)c1cccc([N+](=O)[O-])c1CS(=O)(=O)c1ccc(C)cc1`, for which the inhibition was 13.8% (active).

Take `O=C(Nc1ccc(CSc2ccccc2)cc1)c1ccc(CN2CCOCC2)cc1`: the inhibition was 95.3% (active). Under `COC(=O)[C@]12C[C@H](CC(=O)NCCCCc3ccccc3)C(=O)N(Cc3ccc4c(c3)OCO4)C1=C[C@H](C(C)(C)C)O[C@@H]2C` stands -7.85% (inactive); under `COc1ccc(C(=O)NC2CC(C)(C)Cc3c2cnn3-c2ccccc2C)o1` (configuration not stated), -3.9% (inactive); under `COc1ccc(CC(=O)Nc2ccccc2NC(=O)c2ccco2)cc1OC`, -2.83% (inactive). For `COc1cc2c(cc1OC)C(c1cccc([N+](=O)[O-])c1)=NCC2`, the inhibition was 13.9% (active). On to `CC(=O)c1ccc(NC(=O)N[C@@H](Cc2ccccc2)C(=O)O)cc1`, for which the inhibition is -4.01% (inactive). For the compound `CC1CCN(C(=O)c2ncn3c2C(=O)N[C@@H](C)C3)CC1`, the inhibition is -3.89% (inactive). `CC1CN(c2nc(Nc3ccccc3)nc(N)c2[N+](=O)[O-])CC(C)O1` (configuration not stated): the inhibition was -0.56% (inactive). `CCOC(=O)Cn1c2c(n(-c3ccc(F)cc3)c1=O)C=C(c1ccccc1)[C@@H](C)C(C(=O)N(C)C1CCCCC1)=C2`: the inhibition was -7.9% (inactive). On to `CC(C)(C)C(c1nc2ccccc2[nH]1)n1c(Cc2csc3ccccc23)nc2ccccc21` (configuration not stated), for which the inhibition is -6.57% (inactive). For the compound `CC(C[N+](C)(C)C)OC(N)=O` (configuration not stated), the inhibition was -2.23% (inactive). With `C=CC1=CCN(S(=O)(=O)C(C)(C)C)[C@@H]1CCO`, the inhibition was -6.58% (inactive). Next, `CC(=O)OCCC(C)C`: -6.17% (inactive); `COc1cc(C(=O)Nn2c(O)c(C3=c4ccccc4=NC3=O)sc2=S)ccc1O`: 19.3% (active); `COc1cccc(CNC(=O)[C@H]2CCCN2C(=O)[C@H]2CCCN2C(=O)C2CCCCC2)c1`: -6.3% (inactive). Under `CCOc1ccc(Br)cc1S(=O)(=O)N1CCC(C(=O)O)CC1` stands -0.52% (inactive); under `Nc1ncnc2c1ncn2[C@@H]1O[C@H](C(=O)N[C@@H](CCc2ccccc2)C(=O)N2CCCN(Cc3cccs3)CC2)[C@@H](O)[C@H]1O`, -6.23% (inactive); under `COC(=O)C(C(=O)OC)c1ccccc1NS(=O)(=O)c1cccc2ccccc12`, -6.36% (inactive). `C[C@H]1[C@H](c2ccccc2)Oc2cc(Br)ccc2S(=O)(=O)N1Cc1cccc(F)c1`: the inhibition is -2.05% (inactive). Regarding `O=C(NCCSCc1ccccc1)c1ccc(Cl)c(S(=O)(=O)N2CCOCC2)c1`, the inhibition was -7.04% (inactive). Under `CC1CCCN(c2cccc3c2S(=O)(=O)N(Cc2ccc(F)cc2)[C@@H](C)[C@H](c2ccccc2)O3)C1` (some centres not stated) stands -4.47% (inactive); under `Cc1cc(Br)cn2c(Cc3ccccc3C(F)(F)F)c(-c3ccc(C#N)cc3)nc12`, -0.22% (inactive); under `C[C@H](O)[C@@H]1C(=O)N2CCc3c([nH]c4c(-c5ccc6c(c5)OCO6)cccc34)[C@@H]2C[C@@H]1N(C)C(=O)c1ccco1`, -7.36% (inactive). In the case of `O=C(NCc1ccccc1)[C@H]1CCCN1C(=O)[C@@H]1CCCN1C(=O)c1ccc(Cl)cc1Cl`, the inhibition is -7.72% (inactive). Under `c1coc(CNc2ncnc3ccccc23)c1` stands 82.2% (active); under `O=C(NCC(=O)N(c1ccccc1)C(C(=O)NCC1CCCO1)c1ccccc1)c1cccs1` (configuration not stated), 0.38% (inactive). Take `Cc1nc(N)sc1N=Nc1c(C)n(C)n(-c2ccccc2)c1=O`: the inhibition was -1.11% (inactive). As for `COc1cc(Nc2nc3ccc(Cl)cc3n3cnnc23)cc(OC)c1OC`, the inhibition is -10.3% (inactive).

For `Nc1[nH]c(C(=O)c2ccccc2)c(-c2ccc(Cl)cc2Cl)c1C(=O)c1ccccc1`, the inhibition is -7.95% (inactive). Take `CN(C)C(=O)N1CCN(C(=O)[C@@H](Cc2ccccc2)NC(=O)[C@H]2O[C@@H](n3ccc(N)nc3=O)[C@H](O)[C@@H]2O)CC1`: the inhibition is -7.47% (inactive).

For the compound `O=C(Nc1ccc(CN2CCOCC2)cc1)c1cc(Cl)ccc1Cl`, the inhibition is -7.17% (inactive).

On to `Nc1[nH]c(C(=O)c2ccc(Br)cc2)c(-c2ccc3c(c2)OCO3)c1C(=O)NCCc1c[nH]c2ccccc12`, for which the inhibition is -6.84% (inactive).
